What all share (conditions): mRNA level, 48 h; actives raise or lower the signal
Read-out in assay [1]: Keratin 19 (KRT19), KRT19 (gene 3880)
Kind of assay: LTEA_HepaRG_KRT19: Life Technologies and Expression Analysis (LTEA) Assay for Keratin 19 (KRT19) using HepaRG (AID 2283512). In a few lines:
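HepaRG, 48 h chemical exposure, 8-pt half-log CRC from 100 uM, 0.5% DMSO vehicle, duplicates. Readout: TaqMan qRT-PCR of KRT19 mRNA, housekeeping-normalized (ACTB/GAPDH/POLR2A). Bidirectional fit vs DMSO baseline.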

Read-out in assay [2]: JUN Transcription Factor, JUN (gene 3725)
Put plainly: LTEA_HepaRG_JUN: Life Technologies and Expression Analysis (LTEA) Assay for JUN Transcription Factor using HepaRG (AID 2283513). The procedure, abridged:
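Read-out is JUN transcript level by TaqMan qRT-PCR, normalized to ACTB, GAPDH and POLR2A, after 48 h chemical treatment of HepaRG cells. Concentration-response spanned eight half-log points up to 100 uM in 0.5% DMSO.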

Read-out in assay [3]: Lipase C (LIPC), LIPC (gene 3990)
Kind of assay: LTEA_HepaRG_LIPC: Life Technologies and Expression Analysis (LTEA) Assay for Lipase C (LIPC) using HepaRG (AID 2283514). The procedure, abridged:
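In this multiplexed gene-expression screen, human HepaRG cultures received test chemicals for 48 h across eight concentrations with 100 uM highest, in duplicate. Values reflect LIPC mRNA induction or suppression versus DMSO vehicle, from normalized qRT-PCR.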

Read-out in assay [4]: Lipoprotein lipase (LPL), LPL (gene 4023)
Kind of assay: LTEA_HepaRG_LPL: Life Technologies and Expression Analysis (LTEA) Assay for Lipoprotein lipase (LPL) using HepaRG (AID 2283515). In a few lines: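 Concentration-response testing used half-log steps from 100 uM in 0.5% DMSO on human HepaRG cells, 48 h, duplicate wells. Phenobarbital 1 mM served as induction control; LPL mRNA was normalized to ACTB, GAPDH, POLR2A.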

Read-out in assay [5]: MicroRNA 122 (MIR122), gene 406906
Kind of assay: LTEA_HepaRG_MIR122: Life Technologies and Expression Analysis (LTEA) Assay for MicroRNA 122 (MIR122) using HepaRG (AID 2283516). Also: the transcript read is the microRNA miR-122. In a few lines: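 Human liver HepaRG cultures receive test chemicals for 48 h at eight half-log concentrations from 100 uM. Expression is quantified by qRT-PCR with ACTB/GAPDH/POLR2A normalization and fitted bidirectionally against 0.5% DMSO.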

Read-out in assay [6]: matrix metalloproteinase-10 (MMP10), MMP10 (gene 4319)
Put plainly: LTEA_HepaRG_MMP10: Life Technologies and Expression Analysis (LTEA) Assay for matrix metalloproteinase-10 (MMP10) using HepaRG (AID 2283517). The procedure, abridged:
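In differentiated HepaRG cultures kept in 0.5% DMSO, test chemicals act for 48 h over an eight-point range with a top dose of 100 uM. Expression is then quantified by TaqMan RT-PCR against ACTB, GAPDH and POLR2A.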

Read-out in assay [7]: Paternally Expressed 10 (PEG10), PEG10 (gene 23089)
Put plainly: LTEA_HepaRG_PEG10: Life Technologies and Expression Analysis (LTEA) Assay for Paternally Expressed 10 (PEG10) using HepaRG (AID 2283520).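 As to AC50: differentiated HepaRG human liver cells in serum-free induction medium with 0.5% DMSO; PEG10 transcript by qRT-PCR normalised to ACTB GAPDH and POLR2A.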 In a few lines: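 Human HepaRG cultures are dosed for 48 h across an eight-point half-log series starting at 100 uM, with 0.5% DMSO as vehicle and baseline. Gain or loss of PEG10 transcript is measured by qRT-PCR and fitted in both directions.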

Read-out in assay [8]: Nuclear factor NF-kappa-B p105 subunit (Homo sapiens) (UniProt P19838)
Kind of assay: LTEA_HepaRG_NFKB1: Life Technologies and Expression Analysis (LTEA) Assay for Nuclear Factor Kappa B Subunit 1 (NFKB1) using HepaRG (AID 2283521).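 As to outcome: differentiated human HepaRG liver cells in serum-free induction medium; TaqMan qRT-PCR transcript normalised to ACTB GAPDH and POLR2A housekeeping genes.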 In a few lines:
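HepaRG, 48 h exposure; 8-pt half-log series from 100 uM in 0.5% DMSO; duplicates. Readout: NFKB1 mRNA by qRT-PCR (Fluidigm arrays), housekeeping-normalized. Gain/loss fit vs DMSO baseline.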

Read-out in assay [9]: matrix metalloproteinase-3 (MMP3), MMP3 (gene 4314)
Put plainly: LTEA_HepaRG_MMP3: Life Technologies and Expression Analysis (LTEA) Assay for matrix metalloproteinase-3 (MMP3) using HepaRG (AID 2283519). The procedure, abridged: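 Human liver HepaRG cultures received chemicals (top concentration 100 uM, 0.5% DMSO) for 48 h in duplicate. MMP3 mRNA induction or loss was then assessed via TaqMan qRT-PCR with housekeeping-gene normalisation.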

Read-out in assay [10]: MYC, MYC (gene 4609)
Put plainly: LTEA_HepaRG_MYC: Life Technologies and Expression Analysis (LTEA) Assay for MYC using HepaRG (AID 2283518). The procedure, abridged:
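qRT-PCR read-out of MYC transcript (Fluidigm TaqMan, housekeeping-normalized) after 48 h chemical exposure of HepaRG cells; eight concentrations, top 100 uM, half-log steps. Bidirectional curve fitting against 0.5% DMSO vehicle baseline.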

Here are results for 21 compounds from PubChem BioAssay (EPA / NIEHS).

A word on the AC50: it is the concentration at which the activity in the assay is half-maximal.

“And” between values parts separate entries of the source, which are not always exact repeats. Equal values may be shown once. More than one record can exist for a structure, and the calls need not agree. The source made the active and inactive calls. The calls were made as follows: active = hit-call score of the fitted dose curve at least 0.9, where 1 is the maximum; inactive = score below 0.9.

Nuclear factor NF-kappa-B p105 subunit (Homo sapiens), sequence (P19838 whole entry, looked up): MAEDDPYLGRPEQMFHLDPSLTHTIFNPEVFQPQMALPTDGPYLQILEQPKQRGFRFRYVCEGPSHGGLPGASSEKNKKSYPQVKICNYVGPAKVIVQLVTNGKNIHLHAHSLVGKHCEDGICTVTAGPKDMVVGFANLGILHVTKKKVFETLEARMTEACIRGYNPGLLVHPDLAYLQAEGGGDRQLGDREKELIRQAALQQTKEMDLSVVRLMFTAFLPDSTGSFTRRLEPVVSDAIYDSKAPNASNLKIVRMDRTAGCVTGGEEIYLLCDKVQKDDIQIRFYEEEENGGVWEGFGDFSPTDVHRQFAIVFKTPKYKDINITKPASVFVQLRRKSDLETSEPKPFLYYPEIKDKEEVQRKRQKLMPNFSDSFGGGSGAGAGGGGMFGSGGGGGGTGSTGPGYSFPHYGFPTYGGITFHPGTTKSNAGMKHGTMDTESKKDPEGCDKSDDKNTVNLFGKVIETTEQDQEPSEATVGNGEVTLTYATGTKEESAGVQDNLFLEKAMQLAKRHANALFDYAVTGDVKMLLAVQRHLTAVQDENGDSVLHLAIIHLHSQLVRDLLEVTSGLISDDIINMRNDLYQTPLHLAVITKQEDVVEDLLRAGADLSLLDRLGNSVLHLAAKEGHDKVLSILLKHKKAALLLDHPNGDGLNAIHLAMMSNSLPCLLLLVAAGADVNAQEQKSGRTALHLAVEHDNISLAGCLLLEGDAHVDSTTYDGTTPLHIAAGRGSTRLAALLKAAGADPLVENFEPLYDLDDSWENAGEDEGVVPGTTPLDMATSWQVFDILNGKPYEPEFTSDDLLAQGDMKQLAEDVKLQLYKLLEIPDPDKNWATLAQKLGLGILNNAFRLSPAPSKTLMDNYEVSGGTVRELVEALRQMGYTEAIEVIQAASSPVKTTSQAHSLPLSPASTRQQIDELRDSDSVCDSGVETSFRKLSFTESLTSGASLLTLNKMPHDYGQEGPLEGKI

Take `Oc1cc(Cl)ccc1Oc1ccc(Cl)cc1Cl`: the AC50 in [1] was 69 µM (active); in [3], 78.7 µM (active); in assay [4] it was 86.4 nM (active) and 51 µM (active); in assay [5] it was 82.3 µM (active); in assay [6], 89 µM (active); in assay [7], 51 µM (active). The compound was called inactive in [1], in assay [2], in assay [3], in assay [4], in assay [5] and in assay [6]. The compound was called inactive in [7] and in assay [8].

Take `N#Cc1c(Cl)c(Cl)c(Cl)c(C#N)c1Cl`: the AC50 in assay [1] is 12.7 µM (active); in [3], 50 µM (active); in assay [4] it was 18 µM (active); in [5], 90.9 µM (active); in assay [6] it was 15.6 µM (active). For the same compound, the compound was called inactive in assay [2] and in assay [7].

Turning to `CC1(c2ccc(Oc3ccccc3)cc2)OC(=O)N(Nc2ccccc2)C1=O` (configuration not stated), the AC50 in [1] is 2.79 µM (active); in assay [2], 33.5 µM (active); in assay [3] it was 21.5 µM (active); in assay [4], 12.3 µM (active); in assay [5], 10.6 µM (active); in [6], 26.1 µM (active). Moreover, the AC50 was 10.6 µM (active) in assay [9] and 6.47 µM (active) in assay [7].

As to `O=[N+]([O-])/N=C1\NCCN1Cc1ccc(Cl)nc1`, the compound was called inactive in assay [1], in assay [2] and in [6]. The AC50 in assay [3] is 36.4 µM (active); in [4] it was 33 µM (active); in [5] it was 23.9 µM (active); in assay [7], 16.6 µM (active).

As to `CCC(C)Nc1c([N+](=O)[O-])cc(C(C)(C)C)cc1[N+](=O)[O-]` (configuration not stated), the call in assay [1], in [2], in [3], in [4], in assay [5] and in assay [6] was inactive. Moreover, the AC50 in assay [7] was 29.9 µM (active).

Take `COP(=S)(OC)Oc1ccc([N+](=O)[O-])cc1`: the call in assay [1], in [2], in assay [3], in [4], in assay [5] and in assay [6] was inactive. Moreover, the compound was called inactive in assay [10], in assay [9], in [7] and in assay [8].

`CCC(C)(C)C(=O)OC1=C(c2ccc(Cl)cc2Cl)C(=O)OC12CCCCC2`: the compound was classed as inactive in assay [1], in assay [2], in assay [3], in assay [5], in [6] and in [9]. In addition, the compound was called inactive in assay [7] and in assay [8]. The AC50 in [4] was 40.8 µM (active).

For the compound `CCc1ccc(C(=O)NN(C(=O)c2cc(C)cc(C)c2)C(C)(C)C)cc1`, the compound was called inactive in [1], in [2], in assay [3], in assay [4], in assay [5] and in [6]. Also, the compound was classed as inactive in assay [9], in [7] and in assay [8].

With `CNC(=O)/C=C(\C)OP(=O)(OC)OC`, the outcome in [1], in assay [2], in [3], in assay [4], in [5] and in assay [6] was inactive. Further, the compound was called inactive in assay [7].

Turning to `CNC(=O)CSP(=S)(OC)OC`, the result in assay [1], in assay [2], in assay [3], in assay [4], in [5] and in assay [6] was inactive. In addition, in [7], the outcome was inactive.

For `N#CN`, the call in [1], in [2], in assay [3], in [4], in assay [5] and in [6] was inactive. Moreover, the compound was classed as inactive in [10], in assay [9], in assay [7] and in assay [8].

Regarding `O=C1c2ccccc2C(=O)N1SC(Cl)(Cl)Cl`, the outcome in assay [1], in [2], in assay [3], in [4], in assay [5] and in assay [6] was inactive. In addition, the compound was classed as inactive in assay [9], in [7] and in [8].

Take `O=S(=O)(O)C(F)(F)C(F)(F)C(F)(F)C(F)(F)C(F)(F)C(F)(F)C(F)(F)C(F)(F)F`: the AC50 in [1] is 33.1 µM (active) and 32.8 µM (active) and 62.9 µM (active); in assay [3], 76 µM (active) and 50 µM (active) and 48 µM (active); in assay [4], 61.1 µM (active); in assay [5], 82.5 µM (active) and 84.5 µM (active) and 48 µM (active); in [6], 87.5 µM (active) and 83.7 µM (active); in [10] it was 50 µM (active) [middle of 4 runs]. The call in [1], in assay [2], in assay [3], in [4], in [5] and in [6] was inactive. For the same compound, the call in assay [7] was inactive.

On to `CCCN(CCOc1c(Cl)cc(Cl)cc1Cl)C(=O)n1ccnc1`, for which the AC50 in assay [1] was 12.7 µM (active); in assay [2] it was 50 µM (active); in assay [3] it was 44.3 µM (active); in [4], 25.7 µM (active); in [5], 11.7 µM (active); in assay [6] it was 57.8 µM (active). Also, the concentration at half-maximal activity (AC50) in assay [7] is 6.24 µM (active).

Consider `Oc1ccc(Cl)cc1Cc1ccccc1`, for which the AC50 was 50.5 µM (active) in assay [1]; 80.2 µM (active) in assay [3]; 82.2 µM (active) and 89.3 µM (active) in assay [4]; 82.4 µM (active) in assay [5]; 89 µM (active) and 77.3 µM (active) and 78.6 µM (active) in assay [7]; 15.7 µM (active) in assay [8]. For the same compound, the call in assay [1], in assay [2], in assay [3], in assay [4], in assay [5] and in assay [6] was inactive. In assay [8], the result was inactive.

For the compound `CCOCN(C(=O)CCl)c1c(C)cccc1CC`, the call in assay [1], in assay [2], in [4], in assay [6], in assay [9] and in assay [7] was inactive. The AC50 was 88.4 µM (active) in assay [3], 50 µM (active) in assay [5] and 0.338 µM (active) in assay [8].

Turning to `CNC(=O)Oc1ccccc1OC(C)C`, the compound was called inactive in assay [1], in assay [2], in [3], in assay [4], in assay [5] and in assay [6]. Besides, the compound was called inactive in [10], in [7] and in assay [8].

Turning to `CCC(C)(NC(=O)c1cc(Cl)c(C)c(Cl)c1)C(=O)CCl` (configuration not stated), the AC50 in [1] was 32.4 µM (active); in assay [3], 50.2 µM (active); in assay [4], 90.1 µM (active); in [5], 75.5 µM (active); in [6], 50.2 µM (active); in [10], 50.2 µM (active). In assay [7], the AC50 is 59.2 µM (active). For the same compound, the outcome in [2] and in assay [8] was inactive.

In the case of `O=C(NC(=O)c1c(F)cccc1F)Nc1ccc(OC(F)(F)C(F)OC(F)(F)F)c(Cl)c1` (configuration not stated), the call in assay [1], in assay [2], in assay [3], in assay [4], in assay [5] and in assay [6] was inactive. In addition, the compound was classed as inactive in [10], in assay [7] and in [8].

As to `Clc1ccccc1-c1nnc(-c2ccccc2Cl)nn1`, the AC50 in [1] is 21.5 µM (active); in [7], 30.7 µM (active). For the same compound, the call in assay [2], in [3], in assay [4], in assay [5] and in assay [6] was inactive.

For `CC(C)(C)C(O)/C(=C\c1ccc(Cl)cc1Cl)n1cncn1` (configuration not stated), the compound was classed as inactive in [1], in assay [5] and in assay [6]. For the same compound, the AC50 in assay [2] is 72.7 µM (active); in [3], 21.5 µM (active); in assay [4], 12.4 µM (active); in [7], 62.5 µM (active).
